Test results as given in PubChem BioAssay.
Values joined by “and” are separate entries in the source; they are usually repeats but may differ in a detail not shown here. Identical values can stand only once.

Test: compounds binding Alexa647 anti-His antibody – biochemical, small-molecule microarray, 635 nm fluorescence, artefact control for SMM control protein annotation, primary screen (AID 1128);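 note: score merges feature fluorescence with signal-to-noise for each printed compound spot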
Conditions: higher = more signal

Which composite z-score does the source give for `CC(C)=NOC[C@@H](O)COCc1ccco1` here?
The composite z-score was 1.27.

With `COC(=O)C1=C(C)N(Cc2ccccc2)C2=C(C(C)=O)C[C@@](O)(C(=O)OC)C(=O)N2[C@@H]1c1ccccc1` as the compound, how does the composite z-score read?
Its composite z-score is 1.23 and -0.0396.

For `COC(=O)[C@@]1(Cc2ccc(OC)cc2)[C@H]2c3cc(C(=O)N(C)C)n(Cc4ccc(O)c(OC)c4)c3C[C@H]2CN1C(=O)c1ccccc1`, which composite z-score is on record?
The composite z-score was 1.8 and 2.3.

For `C=CC[C@H](O)c1ccc(OCCO)cc1`, which composite z-score is on record?
Its composite z-score is 0.185 and 0.0367.

Which composite z-score does the source give for `CC(C)=NO[C@@H](C)c1cc(-c2c(C)cc(C)cc2C)no1` here?
The composite z-score was 1.01.

Which composite z-score does the source give for `C[N+](C)(C)CCCCNC(=O)[C@H]1C[C@H]2C(=O)N[C@@H](CCCC[N+](C)(C)C)C(=O)N2[C@H]1c1ccc(O)cc1` here?
Its composite z-score is 2.99 and 3.33.

Which composite z-score does the source give for `C[C@@]1([C@@H](NC(=O)Cc2ccccc2)c2ccc(-c3ccccc3)cc2)C[C@H]1C1CCCCC1` here?
Its composite z-score is 1.13 and 1.49 and 1.27.

With `CCN1C(=O)[C@H]2[C@H]3[C@H](O)[C@H](O)CC(=NOC)[C@@H]3CC[C@H]2C1=O` as the compound, how does the composite z-score read?
Its composite z-score is -0.121.

With `O=C1NC(=O)C2C1C=CC(C(O)c1ccc([N+](=O)[O-])cc1)N2Nc1ccc(Cl)cc1Cl` (stereo not given) as the compound, how does the composite z-score read?
The composite z-score was 0.396 and 0.455.

With `C=C[C@H](C)[C@@H](O)c1ccc(OCCO)cc1` as the compound, how does the composite z-score read?
Its composite z-score is -0.419 and 0.713.

For `CC(C)CON=C1C[C@@H](O)[C@@H](O)[C@@H]2[C@@H]3C(=O)N(c4cccc(Oc5ccccc5)c4)C(=O)[C@@H]3CC[C@H]12`, which composite z-score is on record?
Its composite z-score is 0.348.

With `CO[C@H]1COC(=O)CC=C[C@@H](C)COC(=O)[C@H](CCSC)NC(=O)CC=C[C@@H]1C` as the compound, how does the composite z-score read?
Its composite z-score is 0.512 and -0.138.

For `C=C[C@@H](OC)[C@H](O)c1ccc(OCCO)cc1`, which composite z-score is on record?
Its composite z-score is 3.17 and -0.401.

Which composite z-score does the source give for `CCOC(=O)c1ccc(NC(=O)O[C@H]2[C@H](OC(=O)Nc3ccccc3)[C@@H](OC(=O)Nc3ccccc3)[C@@H](OC)O[C@@H]2CO)cc1` here?
The composite z-score was 2.39 and 2.88.

With `C=CCN(C(=O)C(c1cccs1)N(CCOCCO)C(=O)/C=C\C(=O)O)c1ccc(OC)cc1` (stereo not given) as the compound, how does the composite z-score read?
Its composite z-score is -0.542 and -1.89.

For `C#CCN1C(/C=C/c2ccccc2)C(=O)OC[C@H]1c1ccccc1` (stereo not given in full), which composite z-score is on record?
Its composite z-score is 0.195 and 0.338.

Which composite z-score does the source give for `CO[C@@H]1COC(=O)CC=C[C@H](C)COC(=O)[C@H](C)NC(=O)CC=C[C@H]1C` here?
Its composite z-score is 0.401.

With `Cc1cc2c(nc1C)CCCN2CC(O)CN1CCCc2nc(-c3ccc(Br)cc3)ccc21` (stereo not given) as the compound, how does the composite z-score read?
The composite z-score was 1.48 and 2.06.

With `C=CCN(CCCCC)C(=O)C(c1cccs1)N(CCOCCO)C(=O)/C=C\C(=O)O` (stereo not given) as the compound, how does the composite z-score read?
The composite z-score was -0.635 and -0.348.

For `COc1ccc(-c2ccc3c(n2)CCCN3CC(O)CN2CCCc3nc(-c4ccc(Br)cc4)ccc32)cc1` (stereo not given), which composite z-score is on record?
Its composite z-score is 1.33 and 1.2.

Which composite z-score does the source give for `C=C[C@H](OC)[C@@H](O)c1ccc(OCCO)cc1` here?
Its composite z-score is -1.34 and 2.11.

Which composite z-score does the source give for `C=CCN(C(=O)C1N(CCCCCCO)C(=O)C2C(C(=O)O)C3C=CC21O3)c1ccc(OC)cc1` (stereo not given) here?
Its composite z-score is -1.91 and -1.82.

Which composite z-score does the source give for `O=C1C[C@]2(c3ccc([N+](=O)[O-])cc3)C(=O)N(Cc3ccccc3)c3cc(CO)ccc3[C@H]2N1C1CCCCC1` here?
The composite z-score was 0.0501 and 1.06.

For `C=CCN(C(=O)C1N(c2c(Cl)cccc2CO)C(=O)C2C(C(=O)O)C3C=CC21O3)c1ccc(OC)cc1` (stereo not given), which composite z-score is on record?
Its composite z-score is 0.0132 and -1.11.

With `C=CCN(C(=O)C1N(CCOCCO)C(=O)C2C(C(=O)O)C3C=CC21O3)C(C)(C)C` (stereo not given) as the compound, how does the composite z-score read?
The composite z-score was -0.673 and -0.976.

With `COC(=O)C1=C2N(Cc3ccccc3)C(C)=C(C(=O)OC)[C@@H](c3ccccc3)N2C(=O)[C@](O)(C(=O)OC)C1` as the compound, how does the composite z-score read?
The composite z-score was 0.0444 and -0.657.

Which composite z-score does the source give for `O=c1n(-c2ccccc2)c(=O)n2n1CC[C@@H]1C(=NOC[C@@H](O)COCc3ccco3)[C@H]3O[C@H]3[C@@H](O)[C@@H]12` here?
The composite z-score was 0.196 and 1.9.

With `CC(CO)N1C(=O)[C@@H]2C3C(=O)OCCC=C[C@H]3OC23C=CCN(c2ccc(Cl)cc2)C(=O)[C@@H]13` (stereo not given in full) as the compound, how does the composite z-score read?
Its composite z-score is -1.31 and 1.36.

For `CC(C)[Si]1(C(C)C)OCc2cc(CCCc3cc4c(c(CCc5ccccc5)n3)[Si](C(C)C)(C(C)C)OC4)nc(CCc3ccccc3)c21`, which composite z-score is on record?
Its composite z-score is -0.779 and 0.0773.

With `C=CCN(Cc1ccccc1)C(=O)C1N(CCOCCO)C(=O)C2C(C(=O)O)C3C=CC21O3` (stereo not given) as the compound, how does the composite z-score read?
Its composite z-score is -1.85 and -0.223.

For `C[N+](C)(C)CCCCCCNC(=O)[C@H]1C[C@H]2C(=O)N[C@@H](CCCC[N+](C)(C)C)C(=O)N2[C@H]1c1cccc(OCCO)c1`, which composite z-score is on record?
Its composite z-score is 1.91 and 1.46.

Which composite z-score does the source give for `CCCCCN1CC=CC23O[C@@H]4C=CCCOC(=O)C4[C@H]2C(=O)N(C(C)CO)[C@@H]3C1=O` (stereo not given in full) here?
The composite z-score was 1.58 and 0.0947.

Which composite z-score does the source give for `O=C1[C@H]2[C@H]3[C@H](O)[C@H](O)CC(=NOCc4ccccc4)[C@H]3CC[C@H]2C(=O)N1Cc1ccccc1` here?
The composite z-score was 0.17.

For `CO[C@H]1COC(=O)CC=C[C@H](C)[C@H](OC)COC(=O)[C@@H](C)COC(=O)CC=C[C@@H]1C`, which composite z-score is on record?
Its composite z-score is 0.155 and -0.15.

Which composite z-score does the source give for `CN1C(=O)C2CC=C([C@H]3Oc4ccccc4S(=O)(=O)N4CCC[C@@H]34)CC2C1=O` (stereo not given in full) here?
Its composite z-score is 0.009 and -0.183.

Which composite z-score does the source give for `C[C@@H](ON=C1[C@H]2CCn3c(=O)n(-c4ccccc4)c(=O)n3[C@H]2[C@H](O)[C@@H]2O[C@H]12)c1cn([C@H](CO)Cc2ccccc2)nn1` here?
The composite z-score was 2.66.

With `CCOC(=O)C[C@H]1[C@H](OC(=O)c2ccccc2-c2ccccc2)[C@@H](NC(=O)Cc2ccc(OC)cc2)c2cc(OCCCO)ccc2N1C(=O)c1ccc2ccccc2n1` as the compound, how does the composite z-score read?
The composite z-score was 0.206 and -0.185.

Which composite z-score does the source give for `CCOC(=O)[C@H](CC(C)C)NC(=O)CCC1CC(OC(=O)NCc2cccc3ccccc23)CC2(CCCC(COC(=O)NCc3ccccc3)O2)O1` (stereo not given in full) here?
The composite z-score was 0.223.

Which composite z-score does the source give for `Cc1ccc(S(=O)(=O)N[C@@H]2COC(=O)CC=C[C@@H](C)[C@@H]3C=C[C@H](O)[C@@H](COC(=O)CC=C[C@H]2C)O3)cc1` here?
The composite z-score was -0.226 and -0.118.

With `CO[C@@H]1COC(=O)[C@H](Cc2ccccc2)NC(=O)CC=C[C@@H](C)[C@H](OC)COC(=O)[C@@H](C)NC(=O)CC=C[C@H]1C` as the compound, how does the composite z-score read?
Its composite z-score is 0.106 and 0.0473.
